Results reported in the supplement of paper PMC8007513.
Counter-ions that a name gives are not always drawn. ± gives the standard error. Among all 1,300 compounds or so, about 75 (6%) showed an effect of 50% or more. Only a selection was taken, and strong results are over-represented in it overall.

System: Trichoderma virens ATCC 9645
Test: growth yield (OD600) relative to untreated control; higher = less growth inhibition
Conditions: compound concentration: 100 uM
Summary of the method: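 Trichoderma virens ATCC 9645 spores at 15,000 spores ml^−1 in potato dextrose broth were exposed in 96-well plates to library compounds at 100 μM final, with or without a biocide at 200 ng ml^−1. After growth at 30 °C, OD600 was read at 40 h and 72 h. Values are growth relative to the control without either agent, averaged over duplicate screens.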

Structure (SMILES)	growth yield (40 h) [%]	growth yield (72 h) [%]
COc1ccc2cc([C@@H](C)C(=O)O)ccc2c1 [(R) -Naproxen sodium salt]	84.5 ± 7	87.2 ± 6.4
Cc1cccc(C)c1NC(=O)CN1CCN(CCCC(c2ccc(F)cc2)c2ccc(F)cc2)CC1 [Lidoflazine]	95.6 ± 1.3	114 ± 3
CN(CCOc1ccc(NS(C)(=O)=O)cc1)CCc1ccc(NS(C)(=O)=O)cc1 [Dofetilide]	100 ± 5.9	98.7 ± 4.3
NC(Cc1cc(I)c(Oc2cc(I)c(O)c(I)c2)c(I)c1)C(=O)O (stereo not drawn) [Thyroxine (L)]	98 ± 2.1	94.5 ± 3.9
Nc1ccc(/N=N/c2ccccc2)c(N)n1 [Phenazopyridine hydrochloride]	21.1 ± 1.4	49.4 ± 6.2
CCN[C@H]1C[C@H](C)S(=O)(=O)c2sc(S(N)(=O)=O)cc21 [Dorzolamide hydrochloride]	99.3 ± 5.6	92.7 ± 6.7
COc1ccc(-c2cc(=S)ss2)cc1 [Anethole-trithione]	76.4 ± 9.1	77.5 ± 7.2
OC(CCN1CCCCC1)(c1ccccc1)C1CC2C=CC1C2 (stereo not drawn) [Biperiden hydrochloride]	104 ± 2.9	105 ± 1.9
CO/N=C(\C(=O)N[C@@H]1C(=O)N2C(C(=O)O)=C(COC(N)=O)CS[C@H]12)c1ccco1 [Cefuroxime sodium salt]	96.9 ± 2.9	89.9 ± 1.1
Cc1ccc(O)c([C@H](CCN(C(C)C)C(C)C)c2ccccc2)c1 [Tolterodine tartrate]	96.7 ± 2.7	97.95 ± 0.42
Cc1cccc(N(C)C(=S)Oc2ccc3ccccc3c2)c1 [Tolnaftate]	0	0
CN(C)[C@@H]1C(O)=C(C(N)=O)C(=O)[C@@]2(O)C(O)=C3C(=O)c4c(O)ccc(Cl)c4[C@@](C)(O)[C@H]3C[C@@H]12 [Chlortetracycline hydrochloride]	90.54 ± 0.32	90.93 ± 0.32
CC(C)(CO)C(O)C(=O)NCCCO (stereo not drawn) [Panthenol (D)]	100 ± 4.5	98.1 ± 3
COC(=O)C1=C(C)NC(C)=C(C(=O)OCCN(C)Cc2ccccc2)C1c1cccc([N+](=O)[O-])c1 (stereo not drawn) [Nicardipine hydrochloride]	89.4 ± 5.2	114 ± 7.8
OC(CNCC(O)C1CCc2cc(F)ccc2O1)C1CCc2cc(F)ccc2O1 (stereo not drawn) [Nebivolol hydrochloride]	95 ± 16	114 ± 14
CC=CC1=C(C(=O)O)N2C(=O)[C@@H](NC(=O)[C@H](N)c3ccc(O)cc3)[C@H]2SC1 [Cefprozil]	100 ± 1.4	92.7 ± 3.1
CN(Cc1ccc(C(C)(C)C)cc1)Cc1cccc2ccccc12 [Butenafine Hydrochloride]	2.06 ± 1.4	1.99 ± 1.1
CC(=O)NCCCS(=O)(=O)O [Acamprosate calcium]	98.32 ± 0.48	95.9 ± 1.7
Nc1cc(N2CCCCC2)nc(N)[n+]1[O-] [Minoxidil]	104 ± 3.2	102 ± 1.3
CCCCOc1cc(C(=O)OCCN(CC)CC)ccc1N [Benoxinate hydrochloride]	103 ± 3	103 ± 1.1
C#C[C@]1(O)CC[C@H]2[C@@H]3CCC4=Cc5oncc5C[C@]4(C)[C@H]3CC[C@@]21C [Danazol]	83.39 ± 0.79	87.15 ± 0.32
CCCOc1ccc2[nH]c(NC(=O)OC)nc2c1 [Oxibendazol]	16.4 ± 3.6	74.6 ± 3.5

Structure (SMILES)	growth yield (40 h) [%]	growth yield (72 h) [%]
c1ccc(-c2ccc(C(c3ccccc3)n3ccnc3)cc2)cc1 (stereo not drawn) [Bifonazole]	2.86 ± 1.9	1.99 ± 0.94
Cc1c(N(C)CS(=O)(=O)O)c(=O)n(-c2ccccc2)n1C [Dipyrone]	91.7 ± 4.6	85.68 ± 0.73
CCCCCCCN(CC)CCCC(O)c1ccc(NS(C)(=O)=O)cc1 (stereo not drawn) [Ibutilide fumarate]	100 ± 2.9	101 ± 2.5
CCC(C)(C)c1ccc(CC(C)CN2C[C@@H](C)O[C@@H](C)C2)cc1 (stereo partly drawn) [Amorolfine hydrochloride]	4.45 ± 0.32	2.94 ± 0.21
CCN(CC)CCOC(=O)C1(c2ccc([N+](=O)[O-])cc2)CCCC1 [Nitrocaramiphen hydrochloride]	101	103.3 ± 0.52
COc1ccc2[nH]cc(CCNC(C)=O)c2c1 [Melatonin]	101	97.3
N=C(N=C(N)N)N1CCOCC1 [Moroxidine hydrochloride]	106 ± 4.3	104 ± 1.9
COc1ccc2[nH]c([S+]([O-])Cc3ncc(C)c(OC)c3C)nc2n1 (stereo not drawn) [Tenatoprazole]	98.8 ± 4.8	102 ± 1.6
O=C(O)CCC(=O)Nc1ccc(S(=O)(=O)Nc2nccs2)cc1 [Succinylsulfathiazole]	94.7 ± 3.5	93.9 ± 2.6
CCCCC[C@H](O)/C=C/[C@H]1[C@H](O)CC(=O)[C@@H]1CCCCCCC(=O)O [Alprostadil]	107 ± 8.4	101 ± 6.2
Cc1nnc(NS(=O)(=O)c2ccc(N)cc2)s1 [Sulfamethizole]	100.4 ± 0.32	99.74 ± 0.1
CCC(=O)O[C@@H](O[P@](=O)(CCCCc1ccccc1)CC(=O)N1C[C@H](C2CCCCC2)C[C@H]1C(=O)O)C(C)C [Fosinopril]	109.8 ± 0.48	103 ± 3.5
N[C@@H]1CCCCN(c2c(F)cc3c(=O)c(C(=O)O)cn(C4CC4)c3c2Cl)C1 [Besifloxacin hydrochloride]	93.4 ± 6.3	91.6 ± 8.3
CCC(=O)OCC(=O)[C@@]1(OC(=O)CC)[C@@H](C)C[C@H]2[C@@H]3CCC4=CC(=O)C=C[C@]4(C)[C@@]3(Cl)[C@@H](O)C[C@@]21C [Beclomethasone dipropionate]	103 ± 7.8	98.7 ± 3
CCN(CC)CCOc1ccc(C(=C(Cl)c2ccccc2)c2ccccc2)cc1 [Clomiphene citrate (Z,E)]	1.75 ± 1.1	2.2 ± 0.1
COc1ccc(C(=O)NCc2ccc(OCCN(C)C)cc2)cc1OC [Itopride]	105 ± 5.7	105 ± 3.7
CN(C)[C@@H]1C(O)=C(C(=O)NCNCCCC[C@H](N)C(=O)O)C(=O)[C@@]2(O)C(O)=C3C(=O)c4c(O)cccc4[C@@](C)(O)[C@H]3C[C@@H]12 [Lymecycline]	82.1 ± 2.7	73.83 ± 0.63
OCC(O)CN1CCN(c2ccccc2)CC1 (racemic) [Dropropizine (R,S)]	101 ± 1.6	101.7 ± 0.63
CC(=O)[C@H]1CC[C@H]2[C@@H]3C=CC4=CC(=O)CC[C@@]4(C)[C@@H]3CC[C@]12C [Dydrogesterone]	78.3 ± 1.1	79.9 ± 2.1
Nc1c2ccccc2nc2ccccc12 [Aminacrine]	98.64 ± 0.48	96.9 ± 2.9
C[C@@H](c1ncncc1F)[C@](O)(Cn1cncn1)c1ccc(F)cc1F [Voriconazole]	3.02 ± 1.4	2.41 ± 0.94
CN(C)CCOC(=O)COc1ccc(Cl)cc1 [Meclofenoxate hydrochloride]	95.1 ± 2.1	92.1 ± 3.6

Structure (SMILES)	growth yield (40 h) [%]	growth yield (72 h) [%]
COc1c2occc2c(OC)c2c(=O)cc(C)oc12 [Khellin]	97.7 ± 1.8	95.1 ± 5.1
CCCCc1oc2ccccc2c1C(=O)c1cc(I)c(OCCN(CC)CC)c(I)c1 [Amiodarone hydrochloride]	3.18	2.94
CCn1cc(C(=O)O)c(=O)c2cnc(N3CCCC3)nc21 [Piromidic acid]	90.5 ± 5.7	92.1 ± 4
Cc1cc(/C=C/c2ccc3cc(N(C)C)ccc3[n+]2C)c(C)n1-c1ccccc1 [Pyrvinium pamoate]	124 ± 20	114 ± 12
COc1ccccc1O [Guaiacol]	103.9 ± 0.95	102.7 ± 0.32
CN(C)CCCN1c2ccccc2Sc2ccc(Cl)cc21 [Chlorpromazine hydrochloride]	68.8 ± 2.1	86.52 ± 0.32
CN1CCN(CCCN2c3ccccc3Sc3ccc(S(=O)(=O)N(C)C)cc32)CC1 [Thioproperazine dimesylate]	64.5 ± 11	90.7 ± 4.1
CN(C)CCOC(c1ccccc1)c1ccccc1 [Diphenhydramine hydrochloride]	99.9 ± 5.2	99.4 ± 3.1
O=C1c2c(O)ccc(O)c2C(=O)c2c(NCCNCCO)ccc(NCCNCCO)c21 [Mitoxantrone dihydrochloride]	2.86 ± 2.9	0.21 ± 0.21
CNC(C)CCC=C(C)C (stereo not drawn) [Isometheptene mucate]	99.1 ± 3.8	96.2 ± 4.3
CCCCOc1ccc(OCCCN2CCOCC2)cc1 [Pramoxine hydrochloride]	89.6 ± 1.9	90.5 ± 2.2
CCCCNc1c(C(=O)OCC)c(C)nc2c1cnn2CC [Tracazolate hydrochloride]	38.1 ± 16	60.5 ± 13
CO[C@H]1/C=C/O[C@@]2(C)Oc3c(C)c(O)c4c(O)c(c(/C=N/N5CCN(C6CCCC6)CC5)c(O)c4c3C2=O)NC(=O)/C(C)=C\C=C\[C@H](C)[C@H](O)[C@@H](C)[C@@H](O)[C@@H](C)[C@H](OC(C)=O)[C@@H]1C [Rifapentine]	84.5	94
CC[C@]12CCCN3CCc4c(n(c5ccccc45)[C@@](O)(C(=O)OC)C1)[C@@H]32 [Vincamine]	97.37 ± 0.16	95.3 ± 1.4
CC(C)N1CCN(c2ccc(OCC3COC(Cn4cncn4)(c4ccc(Cl)cc4Cl)O3)cc2)CC1 (stereo not drawn) [Terconazole]	82.44 ± 0.16	88.4 ± 1.1
CN(C)CC/C=C1/c2ccccc2Sc2ccc(Cl)cc21 [Chlorprothixene hydrochloride]	70.5 ± 6.3	90.8 ± 2.7
CC[C@H](C)C(=O)O[C@H]1CCC=C2C=C[C@H](C)[C@H](CC[C@@H]3C[C@@H](O)CC(=O)O3)[C@H]21 [Mevastatin]	103 ± 7.6	96.2 ± 6.6
CC(=O)CC(c1ccccc1)c1c(O)c2ccccc2oc1=O (stereo not drawn) [Warfarin]	90.9 ± 3.5	89.1 ± 4
C[C@@H]1C[C@H]2[C@@H]3C[C@H](F)C4=CC(=O)C=C[C@]4(C)[C@@]3(F)[C@@H](O)C[C@]2(C)[C@@]1(O)C(=O)COC(=O)C(C)(C)C [Flumethasone pivalate]	106 ± 7.2	104 ± 5.3
CN(C)C(=N)NC(=N)N [Metformin hydrochloride]	105 ± 7.2	103 ± 5.3
